Giardia kill: kills Giardia lamblia. Giardia lamblia trophozoite viability. activity change, % at 7.66 µM, hits read low. 340,000 compounds, 0.15% hits; in the data active = activity change below about -80%; inconclusive = between about -30% and that limit;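 note: parasites exposed to compound for two days anaerobically before the ATP read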
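Killing of trophozoites was scored by loss of ATP luminescence after a 48 hrs anaerobic exposure to compounds at 37 deg C, using 100 cells per well.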
IL1B secr inh: blocks inflammasome-driven IL-1 beta release. THP-1 LPS/ATP IL-1B secretion, AlphaLISA, 16 h; hits give low values. activity change, % at 57.5 µM. 360,000 compounds, 4.7% hits; in the data active = activity change below about -50%; inconclusive = mostly about -30% to -49%
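Secreted IL-1B measured by AlphaLISA bead assay after 16 h compound exposure of THP-1 cells; compounds (final up to 57.5 uM) added 1 h before LPS (250 ng/mL) and ATP (1.25 mM) stimulation; lower signal means less secretion.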
DT40 TDP1 no CPT: qHTS for Inhibitors of human tyrosyl-DNA phosphodiesterase 1 (TDP1): qHTS in cells in absence of CPT; DT40 Tdp1-/- hTDP1 cells, no CPT, ATP luminescence, 48 h; Potency, µM (titrated, usually from 46.2 µM), hits mostly inhibitors; 420,000 compounds, 15% hits; AID 686978, 2013; note: nearly all actives have a fitted effect of over 55% in size
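A cellular qHTS used chicken DT40 cells lacking endogenous Tdp1 but carrying stably transfected human TDP1. Compounds were applied without camptothecin, and cell growth kinetics were judged by ATP-dependent luminescence after ≥48 hr.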
ELG1 repair inh: inhibitors of ELG1-dependent DNA repair in HEK293T cells; HEK293T ELG1-luciferase reporter, luminescence, 16 h; DNA damage induced by 5-fluorouridine; Potency, µM (series often up to 46.1 µM), most hits filed as inhibitors; 330,000 compounds, 2.3% hits; note: nearly all actives have a fitted effect of over 55% in size
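5-Fluorouridine DNA damage + compound/DMSO, 2,000 cells/well, 16 h, 37 °C/5% CO2. ONE-Glo, 30 min RT, luminescence. Readout = decrease in reporter signal.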
TDP1 inh: inhibitors of human tyrosyl-DNA phosphodiesterase TDP1. Q9NUW8. recombinant TDP1, AlphaScreen DNA substrate cleavage. Potency, µM (titrated, usually from 130 µM), hits mostly inhibitors. 350,000 compounds, 0.28% hits; note: nearly all actives have a fitted effect of over 40% in size
Target sequence (Q9NUW8 whole entry, looked up): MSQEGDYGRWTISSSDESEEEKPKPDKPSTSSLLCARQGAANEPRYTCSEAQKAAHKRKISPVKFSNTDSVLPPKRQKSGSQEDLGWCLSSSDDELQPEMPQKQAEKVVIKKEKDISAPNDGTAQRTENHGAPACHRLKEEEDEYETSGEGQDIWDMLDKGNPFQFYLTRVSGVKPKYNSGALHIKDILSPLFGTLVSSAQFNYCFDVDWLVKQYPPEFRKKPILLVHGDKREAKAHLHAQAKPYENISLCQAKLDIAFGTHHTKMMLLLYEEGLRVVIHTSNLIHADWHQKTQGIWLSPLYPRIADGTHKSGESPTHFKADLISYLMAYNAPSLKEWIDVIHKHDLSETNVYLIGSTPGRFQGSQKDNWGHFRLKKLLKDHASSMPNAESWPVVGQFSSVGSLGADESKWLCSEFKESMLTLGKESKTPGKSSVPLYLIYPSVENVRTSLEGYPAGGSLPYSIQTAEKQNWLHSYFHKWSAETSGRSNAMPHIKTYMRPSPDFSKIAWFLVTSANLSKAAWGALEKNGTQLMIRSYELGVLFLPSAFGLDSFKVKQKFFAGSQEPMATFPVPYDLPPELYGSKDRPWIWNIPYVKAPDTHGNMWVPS
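Steps: enzyme plus compound, 15 min RT; add biotin/phosphotyrosine-FITC oligonucleotide (15 nM final), react 5 min; add donor/acceptor beads (10 ug/ml final), 10 min; read AlphaScreen. Tdp1 at 1 nM final.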
DT40 TDP1 CPT: DT40-hTDP1 cell growth loss with CPT | chicken DT40 Tdp1-/-;hTDP1 cells + 20 nM CPT, ATP luminescence, 48 h | Potency, µM (highest dose often 46.2 µM), hits mostly inhibitors | 420,000 compounds, 12% hits; note: nearly all actives have a fitted effect of over 55% in size
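Chicken DT40 Tdp1-/- cells stably complemented with human TDP1 were seeded at 400 cells/well in medium containing 20 nM camptothecin, exposed to pin-transferred compounds, and grown at 37 °C for at least 48 hr. Viability was read as ATP luminescence.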
Of the large screens only hits and unclear results are named; the others gave an inactive call; ! = not confirmed by another sample. Hits are enriched below; roughly 19% of the tested compounds scored in any of these assays. Unless noted, calls come from the whole dose curve; as a rule, active = well fitted curve in the direction sought with a large enough effect; inconclusive = small, poorly fitted or top-dose-only effect, or another doubt; inactive = no such curve, though single readings can be large; an effect the other way counts as inactive or inconclusive.

O=C(COC(=O)COc1ccccc1)Nc1ccc(S(=O)(=O)N2CCOCC2)cc1	none
Cc1ccsc1/C=N/n1c(-c2cc(-c3ccccc3)n[nH]2)n[nH]c1=S	DT40 TDP1 no CPT inconclusive, DT40 TDP1 CPT inconclusive
COc1ccccc1N1CCN(C(=O)c2oc3ccc(F)cc3c2C)CC1	DT40 TDP1 no CPT 16µM, ELG1 repair inh inconclusive, DT40 TDP1 CPT 21µM
O=C1C[C@H](c2ccc(-c3ccccc3)cc2)N1S(=O)(=O)c1ccccc1[N+](=O)[O-]	none (no result: IL1B secr inh, DT40 TDP1 no CPT, ELG1 repair inh, DT40 TDP1 CPT)
C/[N+]([O-])=C\C1C(=O)CC(C)(C)CC1=O	ELG1 repair inh inconclusive
COc1ccc(N2CCN(C(=O)CSc3ccc(C)cc3)CC2)cc1	DT40 TDP1 no CPT inconclusive
Cc1ccccc1/C=N/n1c(-c2cc(-c3ccccc3)n[nH]2)n[nH]c1=S	DT40 TDP1 no CPT 16µM, DT40 TDP1 CPT inconclusive (no result: TDP1 inh)
O=C(Cn1ccc2cc(S(=O)(=O)N3CCCC3)ccc21)NCc1ccco1	none
Cc1ccccc1OCC(=O)NCC(=O)OCC(=O)c1ccc2c(c1)CCCC2	none (no result: IL1B secr inh, ELG1 repair inh)
Cc1cc(C)nc(N2CCN(C(=O)c3ccc(S(=O)(=O)N4CCCCCC4)cc3)CC2)n1	DT40 TDP1 no CPT 16µM, ELG1 repair inh inconclusive, DT40 TDP1 CPT 26µM
CN(C)c1ccc(C(c2ccc(N(C)C)cc2)c2ccc([N+](=O)[O-])cc2)cc1	IL1B secr inh -50.3, DT40 TDP1 no CPT inconclusive, DT40 TDP1 CPT inconclusive
COc1ccccc1Cn1cc(C(=O)c2ccccc2)c(=O)c2cc(OC)c(OC)cc21	DT40 TDP1 no CPT inconclusive, DT40 TDP1 CPT inconclusive (no result: Giardia kill, IL1B secr inh, ELG1 repair inh)
O=S(=O)(Nc1nc2ccccc2nc1N1CCN(c2ccccc2F)CC1)c1ccc(Cl)cc1	DT40 TDP1 no CPT inconclusive, ELG1 repair inh 18µM, DT40 TDP1 CPT inconclusive
Cc1ccccc1OCCCCc1c(C)n[nH]c1C	DT40 TDP1 no CPT 18µM, DT40 TDP1 CPT inconclusive
COc1ccc2[nH]c(C)c(C(=O)CN3CCc4cc(OC)c(OC)cc4C3)c2c1	DT40 TDP1 no CPT 18µM, ELG1 repair inh inconclusive, DT40 TDP1 CPT 16µM
CCCCn1c(N)c(N(Cc2ccccc2OC)C(=O)c2sccc2C)c(=O)[nH]c1=O	none (no result: TDP1 inh)
Cc1nc(OCC(=O)c2ccc(Cl)cc2)c(C#N)c2c1COC(C)(C)C2	DT40 TDP1 no CPT inconclusive, ELG1 repair inh inconclusive, DT40 TDP1 CPT inconclusive
O=C(Nc1ccccc1)C1=C[C@@H](c2ccc3c(c2)OCO3)C[C@@H](OCCCCO)O1	none (no result: ELG1 repair inh, TDP1 inh)
COc1ccc(O)c(CN2CCC3(CCC(CNC(=O)c4ccco4)O3)CC2)c1 (centres undefined)	none (no result: Giardia kill, IL1B secr inh, ELG1 repair inh, TDP1 inh)
Cc1ccc(C(=O)NNC(=O)c2ccc(S(=O)(=O)N3CCCCC3)cc2)cc1	DT40 TDP1 no CPT 23.1µM, TDP1 inh inconclusive, DT40 TDP1 CPT 5.17µM
O=C(OCC(=O)N1CCOCC1)c1ccc(Br)cc1	ELG1 repair inh inconclusive
Cc1cc(NC(=O)c2cc(-c3ccncc3)nc3ccccc23)ccc1Br	IL1B secr inh -50, DT40 TDP1 no CPT inconclusive, ELG1 repair inh inconclusive, DT40 TDP1 CPT 23µM
Cc1ccc(CN2CCN(CC(=O)N=Nc3c(O)[nH]c4ccccc34)CC2)cc1	DT40 TDP1 no CPT 15µM, ELG1 repair inh 8.2µM, DT40 TDP1 CPT inconclusive
CC1(C)CC2(OC2c2ccccc2[N+](=O)[O-])C(=O)c2ccccc21 (centres undefined)	DT40 TDP1 no CPT 18µM, DT40 TDP1 CPT 16µM (no result: Giardia kill, ELG1 repair inh, TDP1 inh)
CCOC(=O)CSc1ccc(S(=O)(=O)N2CCCCC2)cc1[N+](=O)[O-]	none
CCCCN(C(=O)C1CCCC1)c1c(N)n(CC(C)C)c(=O)[nH]c1=O	none
Cc1ccc(Cn2ccnc2SCC(=O)Nc2ccccc2C(F)(F)F)cc1	none (no result: Giardia kill, IL1B secr inh, ELG1 repair inh)
Cc1cc(=O)c2c(O)c3c(O)cc(=O)c4c3c3c(cc(O)c1c23)C(C)(C)C=4O	DT40 TDP1 no CPT 0.73µM, DT40 TDP1 CPT 1µM! (no result: Giardia kill, IL1B secr inh, ELG1 repair inh)
COc1cccc(C(=O)Nc2sc(C(C)C)cc2C(N)=O)c1OC	IL1B secr inh inconclusive, DT40 TDP1 no CPT inconclusive, ELG1 repair inh inconclusive, DT40 TDP1 CPT inconclusive (no result: TDP1 inh)
COc1ccc(S(=O)(=O)N2CCOC23CCN(S(=O)(=O)c2c(C)cc(C)cc2C)CC3)cc1	DT40 TDP1 no CPT 16µM, ELG1 repair inh inconclusive, DT40 TDP1 CPT inconclusive
CCOc1ccc(-c2nc(S(=O)(=O)c3ccccc3)c(NCc3cccnc3)o2)cc1	IL1B secr inh inconclusive, DT40 TDP1 no CPT inconclusive, ELG1 repair inh 15µM, DT40 TDP1 CPT inconclusive (no result: TDP1 inh)
COc1ccc(Cl)c(Cn2c(NCc3ccccn3)nc3c2c(=O)n(C)c(=O)n3C)c1	DT40 TDP1 no CPT 15µM, DT40 TDP1 CPT inconclusive
COc1ccc(N2CCN(C(=O)CSCc3ccc(C)cc3)CC2)cc1	DT40 TDP1 no CPT 18µM, DT40 TDP1 CPT 21µM (no result: Giardia kill, IL1B secr inh, ELG1 repair inh)
O=c1[nH]c(=O)n(C2OC(CO)C(O)C2O)cc1F (centres undefined)	DT40 TDP1 no CPT 0.037µM, DT40 TDP1 CPT 0.15µM (no result: ELG1 repair inh, TDP1 inh)
COc1ccc(CCNC(=O)c2ccccc2N(C)S(=O)(=O)c2ccccc2)cc1	none
CC1CCN(S(=O)(=O)c2ccc3c(c2)N(CC(=O)N2CCN(c4ccccc4)CC2)C(=O)CO3)CC1	none (no result: Giardia kill, IL1B secr inh, DT40 TDP1 no CPT, ELG1 repair inh, DT40 TDP1 CPT)
O=C1NC[C@H](Cc2ccccc2)N(C[C@H]2CCCN2C[C@H](Cc2ccccc2)N2C[C@H](Cc3ccc(O)cc3)N(CC3CCCCCC3)C(=O)C2=O)C1=O	DT40 TDP1 no CPT inconclusive, DT40 TDP1 CPT inconclusive (no result: ELG1 repair inh, TDP1 inh)
